# Experimental data as given in PubChem BioAssay.
# Calls of active or inactive are those of the source.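 Rule for the calls, unless noted: active = fluorescence slope after compound addition differing from the mean of all screened samples at 99.7% confidence, in either direction; inactive = the rest.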
# Legend:
# [1] = inhibitors of TNFa-induced NFkB p65 translocation, primary screen, imaging, HUVEC, MLSMR starter and 10KST1 sets (AID 438;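 active = inhibition above 20% together with a positive visual image hit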;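 note: compound added about 3h40 before a 20 min TNFalpha stimulation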;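 for inhibition: signal is the nuclear over cytoplasmic p65 intensity ratio per well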); settings: HUVEC TNFa-induced p65 nuclear translocation; cell count: measured here: nuclei count (cytotoxicity indicator), at 2.08 µM; inhibition: at 2 µM, stronger effect = higher value, 0% TNFa-plus-vehicle, 100% no-TNFa wells
# [2] = reduction of polyQ htt aggregates in cells – imaging, exon1htt(103Q)mCFP cells, high-content imaging, primary screen (AID 483;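 active = visual image review flags a hit and inhibition of aggregation exceeds 20%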;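 note: compound exposure lasted 3 days before fixation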;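 for nuclei count: percent of the per-plate median nuclei count of sample wells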); settings: exon1htt(103Q)mCFP cell line, aggregate imaging, at 2 µM; inhibition of aggregation: stronger effect = higher value; nuclei count: measured here: cell count, toxicity
# [3] = endothelial E-selectin expression blockers – imaging, HUVEC, immunofluorescence, MLSMR starter and 10KST1 sets, primary screen (AID 487;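 active = visually confirmed hit in the image check and inhibition above 20%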;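 for inhibition: signal is fraction of cell area covered by stained E-selectin grains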;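 for nuclei count: 100% = median nuclei count of all wells on the same plate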); settings: HUVEC TNFalpha-induced E-selectin immunofluorescence imaging, at 2 µM; inhibition: stronger effect = higher value; nuclei count: measured here: cell number, toxicity
# [4] = target: Voltage-gated potassium channel subunit beta-2 (Rattus norvegicus) (UniProt P62483); experiment: inhibitors of rat Kvbeta2 reductase activity – biochemical, NADPH fluorescence, primary screen (AID 622;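 active = fluorescence slope higher than the sample average by over 3 SD, cut at about -0.22 in these data, passing the limit was not always enough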;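 note: slope of raw intensity against log time taken from 70 to 1610 s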); settings: recombinant KvBeta, 4-cyanobenzaldehyde reduction, at 10 µM, stronger effect = higher value
# Sequence of Voltage-gated potassium channel subunit beta-2 (Rattus norvegicus) (P62483 whole entry, looked up): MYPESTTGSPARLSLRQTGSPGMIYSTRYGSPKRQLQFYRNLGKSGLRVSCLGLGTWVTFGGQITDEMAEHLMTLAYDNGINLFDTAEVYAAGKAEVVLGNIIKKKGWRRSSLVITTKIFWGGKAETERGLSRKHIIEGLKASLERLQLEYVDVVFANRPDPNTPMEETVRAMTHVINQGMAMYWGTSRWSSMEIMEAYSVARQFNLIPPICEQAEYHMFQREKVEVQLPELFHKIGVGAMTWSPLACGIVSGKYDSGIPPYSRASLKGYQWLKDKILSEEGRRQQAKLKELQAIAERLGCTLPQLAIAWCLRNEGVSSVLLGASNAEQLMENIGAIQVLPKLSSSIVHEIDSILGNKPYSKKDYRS
# [5] = target: Voltage-gated potassium channel subunit beta-2 (Rattus norvegicus) (UniProt P62483); experiment: enhancers of rat Kvbeta2 NADPH turnover – biochemical, NADPH fluorescence, primary screen (AID 623;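 active = NADPH fluorescence slope more negative than the mean of all samples by about 3 SD, 99.7% confidence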;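 note: fluorescence intensity change per second fitted from 20 to 320 s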); settings: Recombinant KvBeta, NADPH fluorescence decrease slope, 10 min; at 10 µM; stronger effect = lower value
# [6] = target: Alpha-2C adrenergic receptor (Homo sapiens) (UniProt P18825); experiment: compounds altering alpha2C-coupled GIRK flux – cell-based, HEK293 alpha2C/GIRK1/2, thallium flux, primary screen (AID 624); settings: thallium flux BTC fluorescence, at 10 µM, actives lie on both sides;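 note: slope of fluorescence ratio to pre-addition baseline per second over 15 to 24 s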
# Sequence of Alpha-2C adrenergic receptor (Homo sapiens) (P18825 whole entry, looked up): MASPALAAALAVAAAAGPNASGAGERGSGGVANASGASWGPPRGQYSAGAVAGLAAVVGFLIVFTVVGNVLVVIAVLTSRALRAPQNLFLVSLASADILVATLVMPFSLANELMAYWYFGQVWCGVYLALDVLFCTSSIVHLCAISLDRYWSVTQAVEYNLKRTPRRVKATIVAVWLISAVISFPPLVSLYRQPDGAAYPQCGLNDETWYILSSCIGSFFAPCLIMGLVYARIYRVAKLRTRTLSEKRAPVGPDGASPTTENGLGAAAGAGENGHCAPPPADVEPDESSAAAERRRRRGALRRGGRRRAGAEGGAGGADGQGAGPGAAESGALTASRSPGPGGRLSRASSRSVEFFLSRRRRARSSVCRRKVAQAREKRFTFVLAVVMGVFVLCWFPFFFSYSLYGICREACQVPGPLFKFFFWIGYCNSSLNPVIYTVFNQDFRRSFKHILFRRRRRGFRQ
# [7] = blockers of RIG-like receptor reporter activation – cell-based, Sendai virus stimulus, luciferase, 10K MLSCN set, TLR/RLR signaling modifier project, primary screen (AID 602276;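 active = inhibition at or above 50% at 10 µM; inactive = inhibition below 50%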;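 note: firefly luciferase from ISG56 promoter only with Renilla not read in this screen; 0% = Sendai virus plus DMSO and 100% = medium plus DMSO without virus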); settings: HEK293 RL24 IRF3 luciferase reporter, at 10 µM, stronger effect = higher value
# [8] = TLR3 IRF3 reporter activation blockers – cell-based, poly I:C stimulus, luciferase, 10K MLSCN set, primary screen (AID 602277;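 active = inhibition of the reporter signal at or above 50%; inactive = inhibition below 50%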); settings: HEK293-TLR3 RL24 IRF3 luciferase reporter, at 10 µM, stronger effect = higher value
SMILES,cell count [1],inhibition [1],inhibition of aggregation [2],nuclei count [2],inhibition [3],nuclei count [3],fluorescence slope [4],NADPH fluorescence slope [5],slope [6],inhibition [7],inhibition [8]
O=C(CC1(O)C(=O)Nc2ccccc21)c1ccc2c(c1)OCO2 (stereo not drawn),484,4.5% (inactive),-8.1% (inactive),102%,-22.5% (inactive),110%,-0.384 (inactive),2.8e-06 (inactive),0.00339 (inactive),10.1% (inactive),35.2% (inactive)
c1ccc(-c2nc3nonc3c3nc4ccccc4n23)cc1,333,-12.4% (inactive),1.1% (inactive),95.8%,-40.9% (inactive),94.2%,-0.244 (inactive),-2.9e-05 (inactive),0.00529 (inactive),9.01% (inactive),-7.48% (inactive)
Cc1cc(N)n2nc(-c3ccccc3)cc2n1,492,1.2% (inactive),0% (inactive),98.3%,-15.5% (inactive),110%,-0.421 (inactive),-8.6e-05 (inactive),0.00566 (inactive),-31.2% (inactive),-74.6% (inactive)
COc1ccc(S(=O)(=O)Nc2ccc(S(=O)(=O)N3CCCCC3)cc2)cc1OC,444,-4.8% (inactive),-3.5% (inactive),110%,-34.6% (inactive),99.1%,-0.459 (inactive),-4.3e-05 (inactive),0.00325 (inactive),5.56% (inactive),29.1% (inactive)
O=C(CSc1nnc(-c2cccs2)o1)NCC1CN(Cc2ccccc2)CCO1 (stereo not drawn),669,7.8% (inactive),4.9% (inactive),92.2%,-87.4% (inactive),140%,-0.607 (inactive),-6.7e-06 (inactive),0.00563 (inactive),-0.491% (inactive),-12.1% (inactive)
O=C1c2ccccc2C(Nc2ccc3nc(-c4cccnc4)[nH]c3c2)N1Cc1ccco1 (stereo not drawn),493,-9.4% (inactive),23.2% (inactive),90%,-24.3% (inactive),93.2%,-0.58 (inactive),-3.1e-06 (inactive),0.00653 (inactive),-7.53% (inactive),-13.9% (inactive)
O=c1[nH]c2cc3c(cc2cc1C(c1nnnn1C1CCCCC1)N1CCSCC1)OCCO3 (stereo not drawn),479,0% (inactive),-12.4% (inactive),106%,-10% (inactive),96.7%,-0.313 (inactive),-3.2e-05 (inactive),0.00532 (inactive),-11.4% (inactive),-7.01% (inactive)
COC(=O)C(C#N)C(=C1C(=O)CC(C)(C)CC1=O)c1ccc(O)cc1 (stereo not drawn),315,1.2% (inactive),12% (inactive),92.7%,15% (inactive),109%,-0.319 (inactive),-2.3e-05 (inactive),0.00607 (inactive),9.88% (inactive),10.9% (inactive)
Cc1sc2nc(SCC(=O)NCCO)n(C)c(=O)c2c1C,368,4.3% (inactive),12.1% (inactive),109%,4.8% (inactive),112%,-0.343 (inactive),-5.2e-05 (inactive),0.00646 (inactive),5.26% (inactive),26% (inactive)
CC(CCc1ccccc1)NC(=O)c1ccc(Br)o1 (stereo not drawn),570,-7.8% (inactive),2.5% (inactive),83.4%,-78.2% (inactive),95.1%,-0.449 (inactive),-3.4e-05 (inactive),0.00563 (inactive),7.34% (inactive),9.03% (inactive)
CCOc1ccc(N(CC(=O)Nc2ccc(F)c(F)c2)S(=O)(=O)c2c(C)noc2C)cc1,758,-0.6% (inactive),25.8% (inactive),130%,-35.5% (inactive),109%,-0.521 (inactive),-4.9e-05 (inactive),0.00774 (inactive),13% (inactive),30.3% (inactive)
O=C1NC(c2ccccc2)(C(F)(F)F)SC2=CCCCCN12 (stereo not drawn),415,12.1% (inactive),2% (inactive),98.6%,-14% (inactive),111%,-0.545 (inactive),5e-05 (inactive),0.00583 (inactive),-3.83% (inactive),7.38% (inactive)
O=C(NCCc1ccccc1)C1CCCN(S(=O)(=O)c2cccs2)C1 (stereo not drawn),901,6.9% (inactive),-17.3% (inactive),111%,-27.2% (inactive),115%,-0.571 (inactive),-2.3e-05 (inactive),0.00585 (inactive),10.2% (inactive),23.9% (inactive)
COc1cc(C2C(C#N)=C(C)NC3=C2C(=O)CC(C)(C)C3)ccc1O (stereo not drawn),422,-1.9% (inactive),1% (inactive),103%,-15.6% (inactive),103%,-0.453 (inactive),-2e-05 (inactive),0.00555 (inactive),8.2% (inactive),16.9% (inactive)
COc1ccc(-c2nc(CS(=O)CC(=O)N3CCCC3)c(C)o2)cc1 (stereo not drawn),465,2.6% (inactive),6.1% (inactive),100%,-51.5% (inactive),100%,-0.482 (inactive),-3.2e-05 (inactive),0.006 (inactive),26% (inactive),5.74% (inactive)
O=C(c1csc2ccccc12)N1CCCCCC1,359,5.6% (inactive),13.8% (inactive),100%,-16.8% (inactive),106%,-0.512 (inactive),8.9e-06 (inactive),0.0038 (inactive),7.71% (inactive),5.9% (inactive)
CSc1ccccc1NC(=O)C1CCCO1 (stereo not drawn),842,4.5% (inactive),10.2% (inactive),105%,-73% (inactive),117%,-0.429 (inactive),0.000108 (inactive),0.00731 (inactive),-13.9% (inactive),-1.95% (inactive)
Cc1nnc(NC(=O)CSc2nnc(-c3ccc(S(=O)(=O)N4CCCC4)cc3)n2C)s1,575,-16.3% (inactive),14.6% (inactive),85.9%,-21.6% (inactive),91.4%,-0.495 (inactive),-2.2e-05 (inactive),0.00452 (inactive),17.1% (inactive),17.7% (inactive)
CC(=O)Nc1ccc(NS(=O)(=O)c2ccc(Cl)c(C(=O)O)c2)cc1,688,-3.9% (inactive),11.4% (inactive),124%,-37.3% (inactive),128%,-0.42 (inactive),-3.1e-05 (inactive),0.00403 (inactive),-2.13% (inactive),20.4% (inactive)
Cc1ccc2c(c1)c1c3n2CC(=C2C(=O)OC(C)(C)OC2=O)NC3CCC1 (stereo not drawn),613,-10.5% (inactive),-5.4% (inactive),10.9%,-142% (inactive),139%,-0.589 (inactive),-1.7e-05 (inactive),0.00226 (inactive),16.6% (inactive),1.44% (inactive)
O=C(O)c1cccc(COCC(F)(F)C(F)F)c1,714,-9% (inactive),17.2% (inactive),101%,-16.8% (inactive),102%,-0.497 (inactive),-4.4e-05 (inactive),0.00506 (inactive),5.99% (inactive),5.49% (inactive)
COc1ccc(CCn2c(-c3ccco3)nc3ccccc3c2=O)cc1OC,425,-0.6% (inactive),2.8% (inactive),107%,-99.5% (inactive),120%,-0.402 (inactive),-6.5e-05 (inactive),0.00555 (inactive),-9.43% (inactive),-5.38% (inactive)
CN1CC(=O)N(CC(=O)NCCc2ccc(F)cc2)c2ccccc2C1=O,214,21% (inactive),16.8% (inactive),110%,-1.2% (inactive),90.4%,-0.602 (inactive),-2.2e-05 (inactive),0.0102 (inactive),10.8% (inactive),9.93% (inactive)
CC(C)CC(=O)N1CCN(S(=O)(=O)c2ccc(F)cc2)CC1,662,7.7% (inactive),-7.6% (inactive),105%,34.7% (inactive),86.5%,-0.401 (inactive),2e-05 (inactive),0.00623 (inactive),-4.5% (inactive),-11.7% (inactive)
Cc1[nH]nc(N=CC2=C(O)CC(C)(C)CC2=O)c1-c1ccc(Cl)cc1,344,10.1% (inactive),-7.7% (inactive),102%,-27.4% (inactive),128%,-0.402 (inactive),1.2e-05 (inactive),0.00588 (inactive),11.6% (inactive),-25.9% (inactive)
COc1ccc(N(C(=O)c2ccco2)S(=O)(=O)c2cc(OC)ccc2OC)cc1,568,4.3% (inactive),7.3% (inactive),97.7%,25.3% (inactive),93.2%,-0.343 (inactive),9.2e-06 (inactive),0.00421 (inactive),8.61% (inactive),20.5% (inactive)
COc1ccccc1-c1cc2nc(C)c(CCC(=O)NCc3ccco3)c(C)n2n1,688,-7.7% (inactive),-15.4% (inactive),115%,-41.8% (inactive),111%,-0.587 (inactive),-4.5e-05 (inactive),0.00963 (inactive),18.9% (inactive),16.6% (inactive)
COc1ccccc1N1CCN(Cc2nnnn2CCc2ccccc2)CC1,497,-3.1% (inactive),2% (inactive),99.9%,-42.8% (inactive),92%,-0.565 (inactive),8e-05 (inactive),0.00514 (inactive),-6.87% (inactive),0.354% (inactive)
